CYP2C9 act = increases human cytochrome P450 2C9 activity; P11712; recombinant CYP2C9, luciferin-H conversion, luminescence; hits give high values; factor 1 = untreated enzyme, 0 = blocked; activation factor at 5 µM; 96,000 compounds, 1.4% hits; AID 1024;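 active = activation factor of 2 or more for CYP2C9 at a 5 µM dose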;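 also: 0 = sulfaphenazole-blocked wells and 1 = vehicle-only wells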
PostGolgi ctrl = growth of the yeast control strain, post-Golgi counter-screen; 98,000 compounds, 5% hits; inhibition, % at 10 µM; efflux-deficient yeast background strain, growth absorbance A615, 16 h
CYP2C19 inhib = inhibitors of human CYP2C19; inhibition, % at 5 µM; 96,000 compounds, 21% hits; AID 778; CYP2C19 Supersomes, luciferin-H EGE luminescence, 30 min;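 active = CYP2C19 inhibition above a set limit at 5 µM in the primary screen, cut at about 50% in these data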;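 also: plate controls were negative control wells for no effect and 2.5 mM tranylcypromine positive control for full effect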
Target sequence (P33261 whole entry, looked up): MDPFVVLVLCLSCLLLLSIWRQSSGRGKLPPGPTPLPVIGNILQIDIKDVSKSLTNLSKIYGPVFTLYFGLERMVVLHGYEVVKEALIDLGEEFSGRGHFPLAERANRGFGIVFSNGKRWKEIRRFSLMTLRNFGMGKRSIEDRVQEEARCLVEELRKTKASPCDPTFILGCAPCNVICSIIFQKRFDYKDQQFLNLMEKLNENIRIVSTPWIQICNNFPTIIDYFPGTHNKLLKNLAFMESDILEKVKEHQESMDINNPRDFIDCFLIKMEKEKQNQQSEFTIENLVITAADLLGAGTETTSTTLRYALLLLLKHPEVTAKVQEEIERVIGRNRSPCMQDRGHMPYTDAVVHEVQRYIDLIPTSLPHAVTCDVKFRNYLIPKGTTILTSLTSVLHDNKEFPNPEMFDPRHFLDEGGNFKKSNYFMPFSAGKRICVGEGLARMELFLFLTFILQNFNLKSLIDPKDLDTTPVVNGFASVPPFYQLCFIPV
PostGolgi yeast = growth inhibition of a yeast mutant, post-Golgi transport screen; post-Golgi transport phenotypic cell assay; inhibition, % at 10 µM; 98,000 compounds, 0.9% hits; AID 739;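 also: yeast cells grown in 1536-well plates; yeast grown about 18 h at 30C before absorbance read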
CYP2C9 inh = blocks human cytochrome P450 2C9; AID 777; P11712; CYP2C9 Supersomes, luciferin-H conversion, luminescence; inhibition, % at 5 µM; 96,000 compounds, 20% hits;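 active = blocking of liver enzyme CYP2C9 beyond about 50% at 5 µM, limit read from the data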
CYP2C19 act = increases human CYP2C19 enzyme activity | recombinant CYP2C19, luciferin-H EGE luminescence; hits give high values; 0 = fully inhibited enzyme, 1 = untreated enzyme | activation factor at 5 µM | 96,000 tested, under 10 active | AID 1025;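 active = activation factor of at least 2 at 5 µM in the primary screen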;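 also: 0 = wells with 2.5 mM tranylcypromine and 1 = vehicle-only wells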
An asterisk follows results filed as active; . = not tested or not shown. Hits are enriched below; roughly 32% of the tested compounds scored in any of these assays. Rule as the data show it, unless noted: active = inhibition above about 30%; inactive = the rest.

SMILES	CYP2C9 act	PostGolgi ctrl	CYP2C19 inhib	PostGolgi yeast	CYP2C9 inh	CYP2C19 act
Cc1ccc(OCC(O)CNS(=O)(=O)c2ccccc2C(=O)O)cc1 (configuration not stated)	.	-0.6	.	6.2	.	.
Cc1ccc(C2NNC(=O)C2NC(=O)c2ccccc2)cc1 (configuration not stated)	0.8	-5.5	60.4*	2.2	23.1	0.4
COc1ccc(OC)c(C2C3=C(N=C4SCC(=O)N42)c2ccccc2CC3)c1 (configuration not stated)	0.5	-1.8	44.2	-7.8	47.3	0.6
C=CCN1C(=O)CN=C1Nc1cc(C)ccc1C	0.9	5.0	14.8	-4.7	8.7	0.9
O=C(NCc1ccco1)Nc1ccc(Br)cc1	0.4	20.3	63.6*	21.0	63.9*	0.4
NC(=O)COC(=O)C(Cc1ccccc1)NS(=O)(=O)c1ccccc1F (configuration not stated)	0.8	.	58.4*	.	18.6	0.4
O=S(=O)(NCCc1ccncc1)c1cc(Br)ccc1F	0.5	0.8	88.6*	-1.4	51.2*	0.1
c1cncc(C2Nc3ccccc3-c3nc4ccccc4n32)c1 (configuration not stated)	0.4	15.8	37.2	-0.8	57.1*	0.6
O=C(Oc1ccccc1OC(=O)N1CCOCC1)N1CCOCC1	1	1.4	8.3	8.0	-4.1	0.9
O=c1c2c(nc3n1CCCCC3)-c1ccccc1CC21CCCC1	0.7	46.2*	28.9	4.8	29.5	0.7
C(=C\c1ccccc1)/CSc1nnc(-c2ccccc2)n1Cc1ccco1	0.5	29.0	46.6	-3.3	48.7	0.5
COCCNC(=O)c1cc2cc(Br)cc(OC)c2oc1=O	1.1	3.7	-11.3	-6.1	-8.8	1.1
COc1ccc(C(=O)C[n+]2ccc3c(c2)nc(-c2ccc(OC)cc2OC)n3C)cc1	1.1	4.3	-18.0	0.3	-10.3	1.2
COc1cc(-c2nc3c(c(C)nn3-c3ccccc3)c3cc(OC)c(OC)cc23)ccc1O	0.5	7.5	38.1	-4.0	47.5	0.6
CCc1ccc(NC(=O)CSc2nc3cc(C(=O)OC)ccc3c(=O)n2CC2CCCO2)cc1 (configuration not stated)	0.5	-1.4	19.5	3.1	46.2	0.8
Cn1c(=O)c2c(SCc3ccccn3)nc(CC(C)(C)C)nc2n(C)c1=O	0.2	34.1*	9.4	3.1	82.5*	0.9
CC(O)[C@H](NC(=O)C1(c2ccccc2)CCN(C(=O)OC(C)(C)C)CC1)C(=O)O (some centres not stated)	0.8	2.8	14.1	-8.1	15.7	0.9
O=C(Cn1c(=O)oc2ccccc21)N1CCN(c2ccccc2)CC1	1	31.1*	23.5	11.8	-2.1	0.8
CCOC(=O)CSC1=C(C#N)C(c2ccc(C)cc2)C2=C(CCCC2=O)N1 (configuration not stated)	0.2	6.8	21.4	2.9	77.8*	0.8
COC(=O)c1cc(-c2ccccc2)n[nH]1	1	8.2	34.6	12.4	-1.1	0.7
COC(=O)c1sccc1-n1cccc1C(=O)C(=O)N1CCCC1	1	-4.2	33.4	-5.0	-3.6	0.7
CCCNC(=O)CN(CCc1ccccc1)S(C)(=O)=O	1.1	-3.3	76.5*	6.9	-8.7	0.2
COc1cc(NC(=S)NCc2ccco2)cc(OC)c1	0.9	-4.4	67.4*	-6.8	10.3	0.3
CCc1ccc(Nc2oc(C)cc(=O)c2C(C)=O)cc1	0.9	5.4	3.1	15.9	11.6	1
CCOC(=O)N1CCN(C(=O)c2cccc(OC)c2O)CC1	1	3.8	57.3*	-14.3	4.1	0.4
SMILES	CYP2C9 act	PostGolgi ctrl	CYP2C19 inhib	PostGolgi yeast	CYP2C9 inh	CYP2C19 act
O=C(CCC1CCCC1)N1CCN(C(=O)c2cccnc2)CC1	1	-3.6	69.6*	1.4	0.6	0.3
Cc1c(C(=O)OCCOC(C)C)[nH]c2c1C(=O)CC(C)(C)C2	0.3	7.0	58.2*	-4.7	70.3*	0.4
CCOC(=O)c1ccc(S(=O)(=O)Nc2cc(C(C)(C)C)no2)cc1	0.2	4.6	16.2	-1.5	82.9*	0.8
COc1ccc(Oc2nc3c(c(=O)n(C)c(=O)n3C)n2Cc2cccc(OC)c2)cc1	1.1	-5.7	0.4	16.5	-5.9	1
Cc1ccc2c(C)nc(NC3=NCN(CCc4ccccc4)CN3)nc2c1	1	.	5.7	.	-3.5	0.9
O=S(=O)(c1ccccc1)N1CCN(c2nnnn2-c2ccccc2)CC1	0.8	2.3	50.8*	5.8	21.2	0.5
O=C(CSC1=NCCS1)N1CCN(c2ccc(Cl)cc2)CC1	0.8	4.0	62.0*	4.8	16.2	0.4
Cc1nn(-c2nc3ccccc3[nH]2)c(N)c1-c1ccc(Cl)cc1	0.9	72.0*	0.2	-2.4	14.9	1
O=C(CSc1nnc(-c2ccc(O)cc2)n1Cc1ccco1)c1cccs1	0.2	-2.3	65.2*	6.0	78.5*	0.3
CCCCOc1ccccc1NC(=O)c1ccco1	1	8.6	52.0*	-1.8	0.2	0.5
COc1ccc(C2C(C(=O)c3sc(C)nc3C)=C(O)C(=O)N2CCCn2ccnc2)cc1OC (configuration not stated)	0.9	-1.6	-8.4	-3.5	13.6	1.1
COc1ccc(N2CCN(C(=O)COc3ccccc3)CC2)cc1	0.9	5.3	5.3	4.3	9.3	0.9
NC(=O)c1nc(N2CCOCC2)nc(N2CCOCC2)n1	0.9	5.4	12.4	13.0	13.8	0.9
CN(C)S(=O)(=O)c1cc(C(=O)NCC2CCCO2)c(Cl)cc1Cl (configuration not stated)	1	0.5	-7.4	1.8	2.7	1.1
CCC(C)(C)C(=O)Nc1ccc(OC)cc1[N+](=O)[O-]	0.9	0.8	28.5	-0.3	8.9	0.7
Cc1cc(Br)ccc1NC(=O)CNC(=O)CN(C)Cc1nc2ccccc2c(=O)[nH]1	0.4	-6.2	67.7*	0.8	63.1*	0.3
CCN(CC)S(=O)(=O)c1cc(NC(=O)Cn2cnc3ccccc3c2=O)ccc1C	0.5	7.3	42.2	8.6	53.0*	0.6
CC(C)C(NS(=O)(=O)c1cccc2nsnc12)C(=O)N1CCn2c1nc1ccccc12 (configuration not stated)	0.8	4.5	48.2	1.0	23.3	0.5
O=C(O)c1ccc(-n2nnnc2SCc2ccccc2)cc1	0.7	-0.3	-24.5	2.0	34.8	1.2
CCCCCCC1CCC(C(=O)NC(CCSC)C(=O)NC(C(=O)OC)C(C)C)CC1 (configuration not stated)	0.8	-4.8	85.5*	14.7	15.7	0.1
CCCCOc1ccc(NC2=NC3(CCCC3)N=C(N)N2)cc1	1.2	9.5	-5.6	-1.9	-16.2	1.1
Cc1noc(C)c1S(=O)(=O)Nc1ccc(C(=O)NCCc2ccccc2)cc1	0.4	-6.9	-1.4	-7.8	60.3*	1
